This is a sample that favours compounds with a hit; in the whole collection about 7.9% have one here.
KB-3-1 cytotox – kills parental KB-3-1 adenocarcinoma cells | 400,000 tested, 1.4% active | Potency, µM (titrated, usually from 46.1 µM), usual class: cytotoxic | AID 1347075 | KB-3-1 viability, CellTiter-Glo ATP luminescence, 72 h; also: % is scaled to controls: 0 for no effect and ±100 for the full control effect; nearly all actives have a fitted effect of over 60% in size
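Multi-concentration cytotoxicity screen in KB-3-1 cells grown in DMEM lacking phenol red with 10% FBS. After 72 h at 37 °C with compound, ATP-dependent luminescence was recorded.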
MCF10A rereplic – DNA re-replication induction in MCF 10a cells; MCF 10A DNA re-replication, Hoechst nuclear intensity, 48 h; Potency, µM (top dose mostly 46.1 µM), inactives show at the top dose activity, positive = re-replication, actives largely listed as activators; 350,000 tested, 2.9% active; AID 624296; also: % of control where 0% means no effect; nearly all actives have a fitted effect of over 50% in size
HT1080-NT tox – kills 2HG-producing HT-1080-NT fibrosarcoma cells. Potency, µM (titrated, usually from 46.1 µM), without a hit: at the highest dose activity, negative = less viability, usual class: cytotoxic. AID 686970. HT-1080-NT fibrosarcoma viability, CellTiter-Glo ATP luminescence, 48 h. 360,000 tested, 1.6% active;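 also: NT is the 2HG producing partner of a matched IDH1 knockdown line; 0% = DMSO-treated cells and -100% = media-only wells without cells; nearly all actives have a fitted effect of over 55% in size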
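Viability by CellTiter-Glo luminescence after 48 h compound exposure at 37C of HT-1080-NT cells (750/well, RPMI, 5% FBS). % activity scaled between DMSO wells and medium-only wells, then curve-fitted and categorized by curve class.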
HT1080 IDH1KD tx – HT-1080 IDH1 knockdown cell toxicity (counter line); HT-1080 IDH1 knockdown viability, ATP luminescence, 48 h; Potency, µM (titrated, usually from 46.1 µM), without a hit: top-dose activity, negative = toxicity, most hits filed as cytotoxic; 360,000 tested, 2% active;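 also: 0% = DMSO wells and -100% = cell-free medium wells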
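After a 2 h attachment period, IDH1KD HT-1080 cells took pin-transferred compound for 48 h at 37 °C; ATP-based luminescence after 10 min room-temperature reagent incubation reported viability.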
KB-V1 cytotox – kills drug-selected multidrug resistant KB-V1 cells | KB-V1 MDR cells viability, CellTiter-Glo, 72 h | Potency, µM (series often up to 46.1 µM), hits mostly cytotoxic | 400,000 tested, 3.4% active | AID 1347076; also: % is scaled to controls: 0 for no effect and ±100 for the full control effect; nearly all actives have a fitted effect of over 60% in size
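qHTS viability screen in drug-selected KB-V1 MDR cells: 72 h compound treatment at 37 degrees C, ATP luminescence end point.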
SW480 rerep – induces DNA re-replication in SW480 colon adenocarcinoma cells; SW480 DNA re-replication, Hoechst DNA content imaging, 48 h; Potency, µM (highest dose often 46.1 µM), inactives show top-dose re-replication activation, usual class: activators; 340,000 tested, 1.8% active; also: % of control where 0% means no effect; nearly all actives have a fitted effect of over 55% in size
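250 cells/well; 23 nL cpd via pin tool; 48 hr, 37 C, 5% CO2; Hoechst 40 min; imager read of total nuclear intensity, ex 405/em 500-530 nm.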
Numbers without * were called inactive; i = inactive; ? = inconclusive; nt = no result shown; [ ] = another dose, or the depositor's remark. Calls follow the shape of the dose curve; as a rule, active = well fitted curve in the direction sought with a large enough effect; inconclusive = small, poorly fitted or top-dose-only effect, or another doubt; inactive = no such curve, though single readings can be large; an effect the other way counts as inactive or inconclusive. Potency is read from the fitted curve at half-maximal effect.

SMILES	KB-3-1 cytotox	MCF10A rereplic	HT1080-NT tox	HT1080 IDH1KD tx	KB-V1 cytotox	SW480 rerep
C/C=C/c1cc(CN2CCN(c3ccccc3)CC2)c(O)c(OC)c1	?	?	?	-24%	i	11%
Cc1ccc(-n2nc3c(c2NC(=O)c2c(-c4ccccc4Cl)noc2C)CS(=O)(=O)C3)c(C)c1	i	0%	12%	4%	12µM*	0%
CSc1ncccc1C(=O)OCC(=O)N1CC(=O)Nc2ccccc21	i	-8%	0%	-3%	?	8%
COc1cccc(CC2(CO)CCCN(Cc3cc4ccccc4[nH]3)C2)c1 (stereo not given)	i	?	?	23µM*	i	?
Cc1nn(Cc2c(F)c(F)c(F)c(F)c2F)c(C)c1NC(=O)c1cccc(COc2ccccc2Cl)c1	i	-4%	?	-28%	2.6µM*	-2%
O=C(Nc1ccccc1Cl)C1CCN(Cc2cnn(-c3ccccc3)c2-n2cccc2)CC1	18µM*	?	-25%	?	23µM*	13%
CCOC(=O)N1CCC(n2c(SCC(=O)NCc3ccco3)nc3ccsc3c2=O)CC1	?	21%	8%	-3%	2.1µM*	-1%
COC(=O)c1cc(C(=O)c2ccc(Cl)cc2)n2c(=O)/c(=C\N(C)C)sc12	8.2µM*	?	-8%	0%	?	2%
Cc1ccc(C(=O)NCc2ccc3c(c2)OCO3)cc1S(=O)(=O)N1CCCCC1	i	-5%	0%	-7%	i	-3%
CC(C)(O)C#Cc1ccc(CN2CCN(CCc3ccccc3)C(CCO)C2)s1 (stereo not given)	i	-3%	2%	2%	i	23%
COc1ccccc1OCc1ccc(C(=O)Nc2ccccc2)cc1	i	1%	8%	4%	i	-2%
CC#CC[N+](C)(C)CCCCCCCCCCCC	?	?	23µM*	23µM*	i	?
NCCCC[C@H](N)c1nnc([C@H](CCC(=O)O)NC(=O)C2CCNCC2)o1	?	-13%	6%	8%	?	-21%
Cn1cc(/C=C2\SC(=O)NC2=S)c2ccccc21	i	0%	?	?	i	1%
O=C(COc1ccc([N+](=O)[O-])cc1Cl)NCCc1ccccc1	i	-4%	10%	17%	21µM*	18%
CC(=O)Nc1ccc(S(=O)(=O)Nc2nccc(C3Cc4ccccc4C(=O)O3)n2)cc1 (stereo not given)	i	-7%	4%	0%	i	-6%
CN(CC(=O)Nc1cccc(F)c1)C(=O)c1ccc2c(c1)CC(c1ccccc1)OC2=O (stereo not given)	18µM*	18µM*	?	16µM*	?	18µM*
CCOC(=O)c1cc(-c2ccccc2)n(CCC(=O)N2CCN(c3ccccc3OC)CC2)c1C	i	?	-11%	-17%	?	7%
CCCC(=O)Nc1ccc(C(=O)NNC(=S)NC(=O)c2cccs2)cc1	i	?	?	?	?	-3%
CC(C)c1ccc(NC(=O)CSc2nnc(CN3CCOCC3)n2C)cc1	i	11%	9%	-1%	i	11%
S=C(Nc1ccccc1Cl)N1CCCC(c2ccccc2)=N1	i	13µM*	-17%	-20%	?	?
CC(=O)N1N=C(c2ccccc2)CC1c1cn(C)c2ccccc12 (stereo not given)	i	17%	0%	-8%	23µM*	20%
CCOC(=O)c1sc(-c2ccc(C(F)(F)F)cc2)nc1O	i	16µM*	18%	13%	i	16µM*
CCN(CC)c1ccc(NC2=C(Cl)C(=O)c3ccccc3C2=O)cc1	?	4.6µM*	?	?	?	?
CC(c1cccnc1)N(CCN(C)C)C(=O)Nc1ccc(Cl)cc1 (stereo not given)	i	2%	-9%	-1%	i	0%
SMILES	KB-3-1 cytotox	MCF10A rereplic	HT1080-NT tox	HT1080 IDH1KD tx	KB-V1 cytotox	SW480 rerep
COc1cc(-c2cc(NC=O)c3ncc(-c4ccc(F)cc4)n3c2)cc(OC)c1OC	i	nt	?	?	?	nt
C=CCSC1=NC(=O)/C(=C/c2cccs2)S1	i	18µM*	5%	-2%	i	3%
O=C(OCCC12CC3CC(CC(C3)C1)C2)c1ccc(NCc2cc(O)ccc2O)cc1	15µM*	?	6.5µM*	7.3µM*	?	?
COc1ccccc1/C=C/C(=O)c1ccc(NC(C)=O)cc1	?	16µM*	-20%	?	i	5%
O=S(=O)(c1ccc(Cl)cc1)c1nc(-c2cccc(Br)c2)oc1NCc1ccccc1	?	nt	nt	nt	16µM*	nt
Cc1oc(-c2ccc3c(c2)OCCO3)cc1C(=O)O	?	14%	?	?	15µM*	-6%
O=C1c2cccc3cccc(c23)C(=O)N1Cc1ccccc1	i	18%	-11%	-6%	i	6%
Nc1nonc1-n1nnc(C(=O)N/N=C/c2ccc(Br)cc2)c1CSC1=NCCS1	?	?	-11%	?	i	?
Cn1c(=S)n(/N=C/c2cccs2)c2ccccc21	i	16%	-4%	0%	i	-16%
CCN(C(=O)c1cnc(NC(C)C)cc1C(F)(F)F)c1ccc(Cl)cc1Cl	i	?	?	?	?	-5%
O=C(c1cccc(F)c1)N1CCN(c2cc(N3CCCCC3)c(F)cc2[N+](=O)[O-])CC1	?	?	0%[9.24 µM]	2%	18µM*	-2%
Nc1ccc(N2CCN(c3ccc(Cl)c(Cl)c3)CC2)cc1	21µM*	?	-10%	-6%	18µM*	-10%
COc1cc(OC)cc(C(C)=O)c1	i	-3%	12%	14%	i	-1%
Cc1ccc(C(=O)/C=C/c2ccc(F)cc2)o1	i	?	?	?	i	?
CCCC(=O)NC(c1ccccc1)c1ccc2cccnc2c1O (stereo not given)	?	?	-23%	?	?	?
Cc1cccc(NC(=O)c2ccc([N+](=O)[O-])o2)n1	i	?	?	?	?	3.7µM*
O=C(NCCCN1CCOCC1)c1onc(CSc2ccccn2)c1C(=O)NCCCN1CCOCC1	i	-17%	-10%	-11%	?	0%
Cn1c(Sc2ccc([N+](=O)[O-])cc2C(F)(F)F)nnc1-c1ccccc1	?	4%	-7%	0%	?	-2%
